Measurements published in ChEMBL document CHEMBL3988442, “University of Dundee, Small-Polar-MMV Screening Library” (2021).

Key:
[1] = molecular target: T1, Aspartate--tRNA(Asp/Asn) ligase (Mycobacterium tuberculosis (strain ATCC 25618 / H37Rv)) (UniProt P9WFW3); assay: Assay for Asp RNA synthetase-1 from Mycobacterium tuberculosis; type: functional; set-up: scale not given: direction of the effect not stated beside the values; settings: 30 µM; note: in the data most compounds retested in dose-response had high values
T1 sequence (whole entry): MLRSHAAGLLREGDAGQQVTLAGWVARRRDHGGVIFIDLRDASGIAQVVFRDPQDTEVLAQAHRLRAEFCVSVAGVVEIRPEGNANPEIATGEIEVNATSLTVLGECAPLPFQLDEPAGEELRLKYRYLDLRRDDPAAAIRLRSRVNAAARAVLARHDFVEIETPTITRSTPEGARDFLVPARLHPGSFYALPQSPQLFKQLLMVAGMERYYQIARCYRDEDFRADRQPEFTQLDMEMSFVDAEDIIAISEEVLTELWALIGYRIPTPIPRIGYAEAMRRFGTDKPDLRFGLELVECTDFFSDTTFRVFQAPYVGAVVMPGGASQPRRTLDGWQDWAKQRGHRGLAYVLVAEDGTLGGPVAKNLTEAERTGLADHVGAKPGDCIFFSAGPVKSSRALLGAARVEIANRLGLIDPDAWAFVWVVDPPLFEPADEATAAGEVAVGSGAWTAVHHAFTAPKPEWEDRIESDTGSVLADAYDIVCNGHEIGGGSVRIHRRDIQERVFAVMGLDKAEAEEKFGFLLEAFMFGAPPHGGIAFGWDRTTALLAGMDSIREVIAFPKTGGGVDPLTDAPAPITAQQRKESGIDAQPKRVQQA

[2] = molecular target: Shiga toxin 2 (Escherichia coli O157:H7) (UniProt P09385+P09386); assay: E. coli 0.157:H7 Shiga Toxin SOP - stx2 screening assay; type: functional; set-up: scale not given: direction of the effect not stated beside the values; settings: 30 µM

Compound | Percent Effect [1] [%] | Percent Effect [2] [%]
CC(C)c1ncc2c(n1)CN(Cc1nc(-c3cccs3)no1)CC2 | 0.321 | 13.1
c1ccc(-c2ncc(CNC3CCc4ncnn4C3)cn2)cc1 (centres undefined) | -0.626 | 13.4
Cc1n[nH]c(C2CN(C(=O)Cn3ccccc3=O)CCO2)n1 (centres undefined) | -3.22 | 10.2
CNC(=O)N1CC[C@@H]2CN(Cc3cccnc3)S(=O)(=O)[C@@H]2CC1 | 1.91 | -0.136
CCOC(=O)c1sc(NC(=O)CN(C)S(C)(=O)=O)c(C#N)c1C | -4.94 | 2.91
CC(=O)NCC(=O)N1Cc2nccn2CC(CN2CCCC2)C1 (centres undefined) | -4.29 | 2.69
CCc1n[nH]c(C2CN(Cc3nnc(C4CC4)n3C)CCO2)n1 (centres undefined) | -0.577 | 9.55
O=C(NCc1cnc2n1CCN(CC1CC1)CC2)C1CCC1 | -5.77 | 7.18
O=C(C1CCOCC1)N1CC[C@H]2C[C@@H](c3ccncn3)O[C@@H]2C1 | 1.69 | -27.6
Cc1ncsc1C(=O)NCc1cccs1 | -1.72 | 1.3
O=C(NCCNc1ncccn1)C1CC(=O)N(CC(F)(F)F)C1 (centres undefined) | -6.31 | 20.8
CCOc1ncccc1NC(=O)N1CCCCCC1 | 7.43 | -2.38
Cc1nc(C(=O)N2CCCC(n3cncn3)C2)cs1 (centres undefined) | -3.48 | 1.3
Cc1cc(C(=O)N2CC[C@@H]3CN(c4ncccn4)CCO[C@@H]3C2)c(C)o1 | 7.23 | -7.5
O=C(O)c1cc(-c2cccnc2)cc(S(=O)(=O)N2CCCCCC2)c1 | -3.5 | 11.4
CNc1snc(C)c1C(=O)N1CCCC(n2ccnc2C(C)C)C1 (centres undefined) | 1.51 | 3.71
CCCC(C)C(=O)N1CCC(n2cccc2C(=O)OC)CC1 (centres undefined) | 0.787 | -16.1
